Compound activity: PubChem, several laboratories
CYP2C19 activ: cytochrome P450 2C19 (human) activation; recombinant CYP2C19, luciferin-H EGE luminescence; hits give high values; 0 = fully inhibited enzyme, 1 = untreated enzyme; activation factor at 5 µM; 96,000 tested, under 10 active; AID 1025;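 active = activation factor of at least 2 at 5 µM in the primary screen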
CYP2C9 activ: activators of human CYP2C9. P11712. recombinant CYP2C9, luciferin-H conversion, luminescence; hits give high values; factor 1 = untreated enzyme, 0 = blocked. activation factor at 5 µM. 96,000 tested, 1.4% active;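 active = activation factor of 2 or more for CYP2C9 at a 5 µM dose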
hDAT+cocaine: human DAT dopamine uptake with cocaine, either direction; Q01959; LLC-PK1 hDAT cells, [14C]-dopamine uptake with cocaine IC80; actives deviate in either direction; B-score at 10 µM; 110,000 tested, 1.3% active; AID 449768;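 active = Z score or B-score, a plate-position-corrected score, falls beyond the plate's 99.7% confidence bounds, in either direction; inactive = both scores lie inside the 99.7% bounds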
Target sequence (Q01959 whole entry, looked up): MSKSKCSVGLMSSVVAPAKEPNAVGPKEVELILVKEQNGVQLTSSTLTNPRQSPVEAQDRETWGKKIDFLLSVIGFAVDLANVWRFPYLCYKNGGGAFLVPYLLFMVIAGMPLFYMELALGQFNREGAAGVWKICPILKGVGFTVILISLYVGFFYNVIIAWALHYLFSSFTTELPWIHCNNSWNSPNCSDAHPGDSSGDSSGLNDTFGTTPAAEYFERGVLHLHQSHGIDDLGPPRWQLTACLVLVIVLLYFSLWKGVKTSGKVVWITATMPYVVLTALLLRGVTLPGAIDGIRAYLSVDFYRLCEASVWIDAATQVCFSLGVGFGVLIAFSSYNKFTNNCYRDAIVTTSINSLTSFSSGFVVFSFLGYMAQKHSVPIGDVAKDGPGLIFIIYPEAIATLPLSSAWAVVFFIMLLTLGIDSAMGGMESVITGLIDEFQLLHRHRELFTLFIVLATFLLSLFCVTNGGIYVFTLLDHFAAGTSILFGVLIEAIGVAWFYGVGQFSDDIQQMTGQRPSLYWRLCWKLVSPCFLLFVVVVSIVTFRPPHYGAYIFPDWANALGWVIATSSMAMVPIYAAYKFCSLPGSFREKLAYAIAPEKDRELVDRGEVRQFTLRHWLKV
CYP2C19 inhib: human CYP2C19 inhibition; CYP2C19 Supersomes, luciferin-H EGE luminescence, 30 min; inhibition, % at 5 µM; 96,000 tested, 21% active; AID 778;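 active = CYP2C19 inhibition above a set limit at 5 µM in the primary screen, cut at about 50% in these data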
CYP2C9 inh: inhibitors of human CYP2C9 | CYP2C9 Supersomes, luciferin-H conversion, luminescence | P11712 | AID 777 | inhibition, % at 5 µM | 96,000 tested, 20% active;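 active = blocking of liver enzyme CYP2C9 beyond about 50% at 5 µM, limit read from the data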
D1 mod: D1 dopamine receptor (human) allosteric modulation; HEK293 D1, CRE-luciferase, dopamine EC30 potentiation; actives deviate in either direction; 58,000 tested, 5.9% active; B-score at 10 µM; AID 641; P21728;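 active = luminescence count or its row- and column-corrected plate score outside the 99.7% band of the plate's sample wells, on either side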
Each line names hits and unclear results; the compound was inactive in the other large screens. This is a sample that favours compounds with a hit; in the whole collection about 28% have one here.

CC1Cc2ccccc2N1C(=O)CN(C)S(=O)(=O)c1cccc2cccnc12 (stereo not drawn)	none (no result: D1 mod)
CC(=O)c1sc(N2C(=O)c3oc4ccccc4c(=O)c3C2c2ccc(C)o2)nc1C (stereo not drawn)	none (no result: CYP2C19 activ, CYP2C9 activ, hDAT+cocaine, CYP2C19 inhib, CYP2C9 inh)
COc1ccc2cc(CN(Cc3cccnc3)Cc3nnnn3Cc3ccccc3)c(=O)[nH]c2c1	hDAT+cocaine 2.2, CYP2C19 inhib 93, CYP2C9 inh 90
CCOC(=O)c1cnn(-c2ccc(Cl)cc2)c1C1CCN(C(=O)OC(C)(C)C)CC1	CYP2C19 inhib 88.9, CYP2C9 inh 84.7 (no result: D1 mod)
Cc1ccc(-n2c(C)nn(-c3ncc(C(F)(F)F)cc3Cl)c2=O)cc1	none (no result: D1 mod)
COc1ccc(-c2n[nH]c(=S)n2C2CCCCC2)cc1	CYP2C19 inhib 79
CCCCC1=CC2=CC(=O)C(C)(OC(=O)CC)C(=O)C2=CN1C1CCCC1 (stereo not drawn)	none (no result: CYP2C19 activ, CYP2C9 activ, CYP2C19 inhib, CYP2C9 inh, D1 mod)
CCc1ccc2[nH]c(=O)c(C(c3nnnn3CC3CCCO3)N3CCN4CCCC4C3)cc2c1 (stereo not drawn)	none
COC(=O)COc1cccc(NC(=O)COc2ccccc2)c1	none
Cc1cccc(NS(=O)(=O)c2cc(C(=O)N3CCc4ccccc4C3)ccc2Cl)c1C	CYP2C9 inh 57.9 (no result: D1 mod)
CCOC(=O)NC1(NC2CCCCC2)Oc2ccccc2O1	CYP2C9 inh 57
Cn1c(=O)n(C)c2cc(/C=N/n3cnnc3)ccc21	none
CN(Cc1nc(-c2ccncc2)no1)S(=O)(=O)c1ccccc1	CYP2C19 inhib 99, CYP2C9 inh 72
CC(=O)Oc1ccc2ccccc2c1C(NC(=O)Cc1ccccc1)c1ccccc1Cl (stereo not drawn)	CYP2C19 inhib 63.1 (no result: D1 mod)
Cn1cccc1Cc1nnc(SCC(=O)N2CCN(c3ccccc3)CC2)n1-c1ccc(F)cc1	none
CCN1C(=O)N[C@@H](c2ccccc2)[C@@H](C(=O)OC)[C@H]1C	none (no result: CYP2C19 activ, CYP2C9 activ, CYP2C19 inhib, CYP2C9 inh, D1 mod)
NCCCCCc1nnc(SCc2ccc(Cl)cc2Cl)o1	CYP2C19 inhib 61 (no result: D1 mod)
Cc1ccc(C(=O)Nc2ccon2)cc1S(=O)(=O)N1CCCC1	CYP2C19 inhib 58 (no result: D1 mod)
COc1cccc(C2=NC(C)(C)NC(c3ccccc3O)C2)c1 (stereo not drawn)	none
Cc1oc(-c2ccccc2)cc1C(=O)Nc1cccc(C(=O)O)c1	none
COc1cc(S(=O)(=O)Nc2cccc(C(=O)O)c2)c(OC)cc1Cl	none (no result: D1 mod)
Cc1ccc(-n2c(=O)c3sccc3n(CC(=O)NCc3ccco3)c2=O)cc1F	none (no result: hDAT+cocaine, D1 mod)
COc1cccc(C(=O)CN2CCN(S(=O)(=O)c3ccc(Br)cc3)CC2)c1	none (no result: D1 mod)
CCCCOc1ccc(S(=O)(=O)NC(=O)NCc2ccc(OCCC)cc2)cc1	none (no result: CYP2C19 activ, CYP2C9 activ, CYP2C19 inhib, CYP2C9 inh, D1 mod)
Cc1ccc(S(=O)(=O)/N=S(/C)c2ccccc2)cc1 (stereo not drawn)	none (no result: D1 mod)
COc1cc(NC(=O)c2cccs2)ccc1NC(=O)c1ccco1	CYP2C9 inh 74
Cc1nn(-c2ccc(F)cc2)c2c1cc(C#N)c1nc3ccccc3n12	none
O=C(Nc1nc(-c2cccc([N+](=O)[O-])c2)cs1)C(c1ccccc1)c1ccccc1	CYP2C9 inh 74 (no result: D1 mod)
O=C(CN1/C(=C(/O)c2ccccc2)C(=O)c2ccccc2S1(=O)=O)c1ccccc1	none (no result: D1 mod)
CCOC(=O)CSC1=C(C#N)C(c2ccccc2)C(C(C)=O)=C(C)N1 (stereo not drawn)	CYP2C19 inhib 58, CYP2C9 inh 59
CCOc1ccccc1-c1nn2c(Cc3ccccc3)nnc2s1	CYP2C19 inhib 54.4
Cc1ccc(N2CCN(S(=O)(=O)N3CCCCCC3)CC2)cc1Cl	none (no result: D1 mod)
c1ccc(Nc2nc(-c3cccs3)cs2)nc1	none (no result: CYP2C19 activ, CYP2C9 activ, CYP2C19 inhib, CYP2C9 inh)
Cc1cccn2c(=O)c3cc(C#N)c(=O)n(Cc4cccnc4)c3nc12	none (no result: hDAT+cocaine)
CCC(=O)Nc1cccc(NC(=O)CSc2nnc(-c3ccc(NS(C)(=O)=O)cc3)n2CC)c1	CYP2C9 inh 54 (no result: D1 mod)
COc1ccccc1NC(=O)COc1ccc(CO)cc1Cl	CYP2C19 inhib 97.0, CYP2C9 inh 92.4
OCCN1CCN(c2nc(NCc3ccco3)c3ccccc3n2)CC1	none (no result: CYP2C19 activ, CYP2C9 activ, CYP2C19 inhib, CYP2C9 inh, D1 mod)
Cc1ccc2[nH]c(=O)c(C(c3nnnn3Cc3ccccc3)N3CCc4ccccc43)cc2c1 (stereo not drawn)	none (no result: D1 mod)
CCCN1CCN(C(=O)CCCNC(=O)Cn2cnc3sc(C)c(C)c3c2=O)CC1	none (no result: D1 mod)
CCOC(=O)C1=C(C)NC2=C(C(=O)CC(C)(C)C2)C1c1ccc(N(C)C)cc1 (stereo not drawn)	none
CN1CCN(C(=O)c2cc3c(C(F)(F)F)nn(C)c3s2)CC1	none (no result: D1 mod)
Cc1ccc(Cn2nnc3c(=O)[nH]c(C4CCN(S(=O)(=O)c5ccc(F)cc5)CC4)nc32)cc1	none (no result: CYP2C19 activ, CYP2C9 activ, hDAT+cocaine, CYP2C19 inhib, CYP2C9 inh)
O=C(NCC1CCCO1)c1csc2c1CCCCC2 (stereo not drawn)	D1 mod -3.31
C=C(Br)Cn1c(CC(C)C)nc2ccccc21	D1 mod -3.27
COc1cc(C2=CCN(C(C)=O)CC2)ccc1OC(C)=O	none (no result: CYP2C19 activ, CYP2C9 activ, CYP2C19 inhib, CYP2C9 inh, D1 mod)
O=C(CN1CCN(Cc2ccccc2)CC1)Nc1cccc(C(F)(F)F)c1	CYP2C19 inhib 55, CYP2C9 inh 51 (no result: D1 mod)
O=C(CSCc1ccc(Cl)cc1)c1ccco1	CYP2C19 inhib 73.3, CYP2C9 inh 58.4
Cc1ccccc1Nc1nc(Nc2ccccc2C)nc(SC2=NCCS2)n1	CYP2C19 inhib 54, CYP2C9 inh 77 (no result: D1 mod)
COc1ccc(Cl)cc1-c1n[nH]c(=S)n1C1CCCCC1	CYP2C19 inhib 80 (no result: D1 mod)
Cc1ccc(NC(=O)/C(=C\C=C\c2ccccc2)NC(=O)c2ccccc2)cc1	CYP2C9 inh 68 (no result: D1 mod)
CC(=O)OCc1c(C(F)(F)F)nn(C)c1SCc1ccc(Cl)cc1	CYP2C19 inhib 99, CYP2C9 inh 62 (no result: D1 mod)
CC(Nc1cc(N2CCN(C(=O)C(C)(C)C)CC2)ccc1[N+](=O)[O-])c1ccccc1 (stereo not drawn)	CYP2C19 inhib 56.4, CYP2C9 inh 50.2 (no result: D1 mod)
COc1ccc(NC(=O)CC2SC(=Nc3ccccc3)NC2=O)c(OC)c1 (stereo not drawn)	none
COc1ccc(C2CC(C(F)(F)F)n3ncc(C(=O)O)c3N2)cc1OC (stereo not drawn)	none
COc1ccc(-c2c/c(=N\c3nc(-c4ccccc4)c(C)s3)c3ccccc3o2)cc1O	CYP2C9 inh 93.3 (no result: D1 mod)
Nc1nc(Cl)cc(N2CCC(c3cc(-c4ccc(Cl)cc4Cl)n[nH]3)CC2)n1	none (no result: D1 mod)
Cc1cc(NCC2CCCO2)n2c(nc3ccccc32)c1C#N (stereo not drawn)	none
Cc1ccc(-n2nc3c(c2NC(=O)c2ccc(S(=O)(=O)N4CCOCC4)cc2)CSC3)c(C)c1	CYP2C9 inh 67
Cc1ccc(C2(C(F)(F)F)NC(=O)N3CCCN=C3S2)cc1 (stereo not drawn)	CYP2C19 inhib 76
